Inconclusive results are not listed. Calls of active or inactive are those of the source. How the source made its calls, unless noted: active means hit-call score of the fitted dose curve at least 0.9, where 1 is the maximum; inconclusive means response in the unintended direction; inactive means score below 0.9.
How the values were obtained:
[1] = Tanguay_ZF_120hpf_EYE_legacy: (Legacy) Oregon State University Tanguay Lab 120 Hour Post-fertilization zebrafish Assay for Eye Malformation (AID 2283636);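 further: binary presence or absence of eye malformation scored by brightfield in 120 hpf larvae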
Procedure, shortened: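 Dechorionated Tropical 5D zebrafish embryos, one per well from 6 hpf, static exposure to 120 hpf at 28C, 0.64% DMSO. Eye malformation scored present/absent by brightfield; dead embryos not scored.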

[2] = Tanguay_ZF_120hpf_SNOU_legacy: (Legacy) Oregon State University Tanguay Lab 120 Hour Post-fertilization zebrafish Assay for Snout Malformation (AID 2283637)
Procedure, shortened: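 Dechorionated tropical 5D wild-type zebrafish embryos exposed statically from 6 to 120 hpf at 28C, one per well, in 0.64% DMSO. Snout malformation scored as present/absent by brightfield at 120 hpf; dead embryos not scored.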

[3] = Tanguay_ZF_120hpf_JAW_legacy: (Legacy) Oregon State University Tanguay Lab 120 Hour Post-fertilization zebrafish Assay for Jaw Malformation (AID 2283638);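 on AC50: active means more embryos with jaw malformation than DMSO controls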
Procedure, shortened: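 Static waterborne exposure of dechorionated wild-type (Tropical 5D) zebrafish from 6 to 120 hpf at 28C, 0.64% DMSO vehicle; 5uM trimethyltin chloride served as positive control. Jaw morphology recorded as binary at 120 hpf.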

[4] = Tanguay_ZF_120hpf_OTIC_legacy: (Legacy) Oregon State University Tanguay Lab 120 Hour Post-fertilization zebrafish Assay for Otic Vesicle Malformation (AID 2283639)
Procedure, shortened: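 Tropical 5D wild-type zebrafish embryos statically exposed in 0.64% DMSO at 28C until 120 hpf; 5uM trimethyltin chloride as positive control. Otic vesicle malformation scored present/absent by brightfield; dead embryos not scored; gain fitted versus DMSO.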

[5] = Tanguay_ZF_120hpf_PE_legacy: (Legacy) Oregon State University Tanguay Lab 120 Hour Post-fertilization zebrafish Assay for Pericardial Edema (AID 2283640);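 on AC50: potency for increased incidence of pericardial edema versus DMSO baseline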
Procedure, shortened: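 Read-out is the presence or absence of pericardial edema at 120 hpf under brightfield, with gain of signal fitted against DMSO controls. Larvae (5D wild-type) were statically exposed at 28C with 0.64% final DMSO.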

[6] = Tanguay_ZF_120hpf_BRAI_legacy: (Legacy) Oregon State University Tanguay Lab 120 Hour Post-fertilization zebrafish Assay for Brain Malformation (AID 2283641)
Procedure, shortened: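 Brain malformation in Tropical 5D zebrafish was recorded as a binary endpoint after static compound exposure from early development to 120 hpf at 28C. Activity was analysed against DMSO as negative control.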

[7] = Tanguay_ZF_120hpf_SOMI_legacy: (Legacy) Oregon State University Tanguay Lab 120 Hour Post-fertilization zebrafish Assay for Somite Malformation (AID 2283647)
Procedure, shortened: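 5D WT zebrafish; chorion removed 4 hpf; 1 embryo/well from 6 hpf; static exposure to 120 hpf, 28C, 0.64% DMSO final. Endpoint: somite malformation, binary, brightfield. Mortality excluded.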

[8] = Tanguay_ZF_120hpf_PFIN_legacy: (Legacy) Oregon State University Tanguay Lab 120 Hour Post-fertilization zebrafish Assay for Pectoral Fin Malformation (AID 2283648);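 further: each larva judged yes or no for fin defect by brightfield with dead larvae skipped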
Procedure, shortened: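 Dechorionated Tropical 5D wild-type zebrafish embryos, one per well, statically exposed from 6 to 120 hpf at 28C with 0.64% DMSO final. Pectoral fin malformation scored present/absent by brightfield at 120 hpf; not scored in dead embryos.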

[9] = Tanguay_ZF_120hpf_CFIN_legacy: (Legacy) Oregon State University Tanguay Lab 120 Hour Post-fertilization zebrafish Assay for Caudal Fin Malformation (AID 2283649)
Procedure, shortened: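 Embryos were collected from Tropical 5D wild-type adults and dechorionated at 4 hpf. At 6 hpf each was exposed, one per well, at 0.64% DMSO and 28C. At 120 hpf fin morphology was scored; dead embryos were excluded.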

[10] = Tanguay_ZF_120hpf_PIG_legacy: (Legacy) Oregon State University Tanguay Lab 120 Hour Post-fertilization zebrafish Assay for Pigmentation Malformation (AID 2283650)
Procedure, shortened: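 Dechorionated Tropical 5D wild-type embryos, one per well from 6 hpf, statically exposed at 28C in the dark until 120 hpf, 0.64% DMSO final. Pigmentation scored present/absent by brightfield microscopy; dead embryos not scored; fitted versus DMSO.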

[11] = Tanguay_ZF_120hpf_SWIM_legacy: (Legacy) Oregon State University Tanguay Lab 120 Hour Post-fertilization zebrafish Assay for Swim Bladder Malformation (AID 2283654);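 further: swim bladder malformation in each larva scored yes or no under brightfield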
Procedure, shortened: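 Dechorionated wild-type Tropical 5D zebrafish embryos, one per well from 6 hpf, were statically exposed at 28C until 120 hpf in 0.64% DMSO. Swim bladder malformation scored as present/absent by brightfield microscopy; not scored in dead larvae.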

[12] = Tanguay_ZF_120hpf_TRUN_legacy: (Legacy) Oregon State University Tanguay Lab 120 Hour Post-fertilization zebrafish Assay for Truncated Body (AID 2283655)
Procedure, shortened: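 5D wild-type larvae; pronase dechorionation; static exposure 6→120 hpf, 28C; DMSO 0.64% final; 5uM trimethyltin chloride positive control. Readout: presence/absence of truncated body, analyzed relative to DMSO.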

[13] = Tanguay_ZF_120hpf_NC_legacy: (Legacy) Oregon State University Tanguay Lab 120 Hour Post-fertilization zebrafish Assay for Notochord and Tail Malformation (AID 2283656)
Procedure, shortened: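 Dechorionated Tropical 5D wild-type zebrafish embryos, one per well from 6 hpf, statically exposed to 120 hpf at 28C in 0.64% DMSO final. Notochord distortion scored present/absent by brightfield; dead embryos excluded.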

[14] = read-out: ABC Transporter (ABCB1), ABCB1 (gene 5243); experiment: CLD_ABCB1_6hr: CellzDirect (CLD) Gene Expression Assay for ABC Transporter (ABCB1) at 6 hours (AID 2283659);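 further: hits raise ABCB1 transcript above the DMSO vehicle baseline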
Procedure, shortened: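 Primary human hepatocytes (two donor preparations) dosed daily for two days with chemicals at multiple concentrations, 0.2% DMSO vehicle; harvested 6 h post-dose. ABCB1 mRNA induction quantified by qNPA chemiluminescence; gain-of-signal fitted versus DMSO.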

[15] = read-out: Broad substrate specificity ATP-binding cassette transporter ABCG2 (Homo sapiens) (UniProt Q9UNQ0); experiment: CLD_ABCG2_6hr: CellzDirect (CLD) Gene Expression Assay for ABC Transporter (ABCG2) at 6 hours (AID 2283660)
Procedure, shortened: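 Primary human hepatocytes dosed daily with chemicals at multiple concentrations (0.2% DMSO vehicle), harvested 6 h after dosing. ABCG2 mRNA induction read by quantitative nuclease protection assay (qNPA) chemiluminescence; gain of signal fitted against DMSO baseline.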

[16] = read-out: xenobiotic metabolism (CYP1A1), CYP1A1 (gene 1543); experiment: CLD_CYP1A1_6hr: CellzDirect (CLD) Gene Expression Assay for xenobiotic metabolism (CYP1A1) at 6 hours (AID 2283661);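 on AC50: potency for transcript induction above DMSO vehicle baseline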
Procedure, shortened: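 Primary human hepatocytes from two donors, compound versus 0.2% DMSO vehicle. CYP1A1 mRNA measured 6 h after dosing by quantitative nuclease protection assay with chemiluminescent read-out; induction fitted relative to DMSO, cytotoxicity flagged by microscopy.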

[17] = Tanguay_ZF_120hpf_CIRC_legacy: (Legacy) Oregon State University Tanguay Lab 120 Hour Post-fertilization zebrafish Assay for Circulatory Malformation (AID 2283651)
Procedure, shortened: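 Dechorionated wild-type 5D zebrafish embryos, one per well, statically exposed from 6 to 120 hpf at 28C with 0.64% DMSO; circulatory malformation scored present/absent by brightfield microscopy at 120 hpf, dead embryos excluded.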

[18] = read-out: kallikrein-3 (KLK3), KLK3 (gene 354); experiment: LTEA_HepaRG_KLK3: Life Technologies and Expression Analysis (LTEA) Assay for kallikrein-3 (KLK3) using HepaRG (AID 2283652; active means hit-call score of the fitted dose curve at least 0.9, where 1 is the maximum; inactive means score below 0.9); details: mRNA level, 48 h; actives raise or lower the signal
Procedure, shortened: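 Differentiated human HepaRG cells in serum-free induction medium exposed 48 h in duplicate, eight-point half-log series from 100 uM in 0.5% DMSO. KLK3 mRNA by qRT-PCR, normalised to ACTB, GAPDH, POLR2A; bidirectional fit versus DMSO.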

[19] = read-out: solute carrier (SLC10A1), SLC10A1 (gene 6554); experiment: LTEA_HepaRG_SLC10A1: Life Technologies and Expression Analysis (LTEA) Assay for solute carrier (SLC10A1) using HepaRG (AID 2283657; active means hit-call score of the fitted dose curve at least 0.9, where 1 is the maximum; inactive means score below 0.9); details: mRNA level, 48 h; actives raise or lower the signal
Procedure, shortened: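 HepaRG cells (single lot) exposed 48 h in serum-free induction medium, 8-point half-log series from 100 uM top in 0.5% DMSO, duplicate. SLC10A1 mRNA by qRT-PCR normalised to ACTB, GAPDH, POLR2A; bidirectional fit versus DMSO.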

[20] = read-out: matrix metalloproteinase-1 (MMP1), MMP1 (gene 4312); experiment: LTEA_HepaRG_MMP1: Life Technologies and Expression Analysis (LTEA) Assay for matrix metalloproteinase-1 (MMP1) using HepaRG (AID 2283658; active means hit-call score of the fitted dose curve at least 0.9, where 1 is the maximum; inactive means score below 0.9); details: mRNA level, 48 h; actives raise or lower the signal
Procedure, shortened: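 Bidirectional concentration-response fitting relative to 0.5% DMSO gives the endpoint, derived from MMP1 mRNA levels (qRT-PCR) in human HepaRG cells treated 48 h with chemicals up to 100 uM.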

Measured: AC50

Sequence of Broad substrate specificity ATP-binding cassette transporter ABCG2 (Homo sapiens) (Q9UNQ0 whole entry, looked up): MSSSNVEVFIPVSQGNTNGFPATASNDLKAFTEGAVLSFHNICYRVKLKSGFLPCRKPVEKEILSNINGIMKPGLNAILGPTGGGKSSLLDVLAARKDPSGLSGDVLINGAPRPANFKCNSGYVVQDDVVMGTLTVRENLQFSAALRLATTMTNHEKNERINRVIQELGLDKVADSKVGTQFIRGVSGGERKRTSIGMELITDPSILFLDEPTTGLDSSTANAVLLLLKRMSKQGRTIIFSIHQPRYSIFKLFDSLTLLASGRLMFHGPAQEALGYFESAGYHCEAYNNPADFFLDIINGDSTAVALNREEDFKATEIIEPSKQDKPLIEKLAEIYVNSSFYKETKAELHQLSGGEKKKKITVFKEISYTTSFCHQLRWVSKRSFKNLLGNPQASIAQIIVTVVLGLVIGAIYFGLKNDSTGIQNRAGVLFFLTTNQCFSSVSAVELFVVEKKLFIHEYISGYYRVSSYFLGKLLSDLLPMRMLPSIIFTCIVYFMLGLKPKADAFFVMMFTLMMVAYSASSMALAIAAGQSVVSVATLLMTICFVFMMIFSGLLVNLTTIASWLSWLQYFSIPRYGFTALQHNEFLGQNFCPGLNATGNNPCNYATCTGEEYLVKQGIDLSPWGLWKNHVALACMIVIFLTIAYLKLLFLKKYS

CON=C(C(=O)OC)c1ccccc1CON=C(C)c1cccc(C(F)(F)F)c1
active: [1] 5.22 µM | [2] 4.07 µM | [3] 5.3 µM | [5] 8.26 µM | [6] 6.64 µM
inactive: [4] | [7] | [8] | [9] | [10] | [11] | [12] | [13] | [14] | [15] | [16]

CCOP(=S)(Oc1cnc(C(C)(C)C)nc1)OC(C)C (stereo not given)
inactive: [1] | [2] | [3] | [4] | [5] | [6] | [7] | [8] | [10] | [17] | [18] | [11] | [12] | [13] | [20] | [14] | [15]
active: [19] 16.5 µM | [16] 2.24 µM

CCOP(=O)(OCC)Oc1cc(C)nc(C(C)C)n1
inactive: [1] | [2] | [3] | [4] | [5] | [6] | [7] | [8] | [9] | [10] | [17] | [11] | [12] | [13] | [14] | [15] | [16]

CN(C)[C@@H]1C(=O)C(C(N)=O)=C(O)[C@@]2(O)C(=O)C3=C(O)c4c(O)cccc4[C@@](C)(O)[C@H]3[C@H](O)[C@@H]12
inactive: [1] | [2] | [3] | [4] | [5] | [6] | [7] | [8] | [9] | [17] | [12] | [13] | [14] | [15] | [16]

CC(C)[C@H](C(=O)O[C@H](C#N)c1cccc(Oc2ccccc2)c1)c1ccc(Cl)cc1
inactive: [4] | [9] | [10] | [12] | [13] | [14] | [15] | [16]
active: [1] 2.82 µM | [2] 2.25 µM | [3] 5.13 µM | [5] 5.21 µM | [6] 4.07 µM | [7] 1.15 µM | [8] 1.17 µM | [11] 4.25 µM

CCC(CC)Nc1c([N+](=O)[O-])cc(C)c(C)c1[N+](=O)[O-]
inactive: [1] | [2] | [3] | [4] | [5] | [6] | [7] | [8] | [9] | [10] | [17] | [11] | [12] | [13] | [14] | [16]

CC(Oc1cccc(Cl)c1)C(=O)O (stereo not given)
inactive: [1] | [2] | [3] | [4] | [5] | [6] | [7] | [8] | [9] | [10] | [11] | [12] | [13] | [14] | [15] | [16]
